Only some compounds are listed: those with a hit (about 7.3% of all), similar ones and a draw of the others.
KinaseGlo FLuc: Counterscreen for Luciferase (Kinase-Glo TM) Inhibition; Luciferin 4-monooxygenase (Photuris pensylvanica), Q27757; Kinase-Glo luciferase, ATP luminescence, 8 min; Potency, µM (highest dose often 38.3 µM), inactives show at the highest dose activity change, negative = inhibition, usual class: inhibitors; 200,000 compounds, 0.28% hits; note: % is set by controls: 0 for no effect and ±100 for the full control effect; nearly all actives have a fitted effect of over 60% in size
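Compounds were added to a substrate mix at pH 7.2 (50 mM imidazole, 10 uM ATP, within the enzyme's linear range), followed by Kinase-Glo detection reagent; luminescence was measured after 8 minutes at ambient temperature.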
SMN2 splice up: qHTS Assay for Enhancers of SMN2 Splice Variant Expression | AID 1458, 2008 | 210,000 compounds, 2.8% hits | HEK293 SMN2-luciferase splicing reporter, luminescence, 30-36 h | Potency, µM (series often up to 46.1 µM), without a hit: top-dose activity change, positive = activation, hits mostly activators; note: % of control where 0% means no effect; nearly all actives have a fitted effect of over 55% in size
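HEK293 cells carry an SMN2 minigene-luciferase reporter in which exon 7 inclusion puts luciferase in frame. Cells were seeded at 2000 cells/well, attached for 10-12 hours, then exposed to compounds for 30-36 hours at 37C before ONE-Glo luminescence.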
FLuc modulator: qHTS profiling assay for firefly luciferase inhibitor/activator using purifed enzyme and Km concentrations of substrates (counterscreen for miR-21 project); purified FLuc, Km substrates, luminescence inhibition; Potency, µM (top dose mostly 57.5 µM), without a hit: top-dose activity change, negative = inhibition, most hits filed as inhibitors; 360,000 compounds, 6.9% hits; AID 588342, 2011;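 note: plate controls were vehicle for no effect and reference inhibitor for full effect; nearly all actives have a fitted effect of over 55% in size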
Target sequence (P08659 whole entry, looked up): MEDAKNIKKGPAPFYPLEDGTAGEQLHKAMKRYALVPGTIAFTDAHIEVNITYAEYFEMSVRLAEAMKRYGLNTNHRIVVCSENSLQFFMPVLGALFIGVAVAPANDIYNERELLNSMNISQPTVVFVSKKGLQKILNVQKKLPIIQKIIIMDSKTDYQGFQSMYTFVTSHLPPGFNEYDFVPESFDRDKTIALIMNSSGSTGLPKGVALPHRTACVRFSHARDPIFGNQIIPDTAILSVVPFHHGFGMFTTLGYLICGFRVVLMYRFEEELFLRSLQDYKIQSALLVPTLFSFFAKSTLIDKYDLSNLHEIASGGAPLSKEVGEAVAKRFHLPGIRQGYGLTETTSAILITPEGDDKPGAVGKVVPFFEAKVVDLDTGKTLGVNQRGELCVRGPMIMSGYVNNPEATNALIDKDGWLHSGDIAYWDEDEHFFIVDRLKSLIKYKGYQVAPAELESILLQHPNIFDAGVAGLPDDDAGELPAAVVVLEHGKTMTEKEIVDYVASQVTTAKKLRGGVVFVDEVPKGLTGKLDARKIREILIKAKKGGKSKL
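Purified P. pyralis luciferase, 10 nM final, with Km-level 10 uM D-luciferin and 10 uM ATP in 50 mM Tris acetate pH 7.5, 10 mM Mg acetate, 0.01% Tween-20, 0.05% BSA; 6-point qHTS titration about 60 µM downward; luminescence read.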
Rab9 promoter act: qHTS Assay for Rab9 Promoter Activators. Potency, µM (highest dose often 9.22 µM), inactives show at the highest dose activation, negative = inhibition, hits mostly activators. Huh7 Rab9 promoter-luciferase reporter, luminescence, 24 h. AID 485297, 2010. 320,000 compounds, 2.8% hits; note: % of control where 0% means no effect; nearly all actives have a fitted effect of over 60% in size
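Huh7 cells stably carrying Rab9 promoter–luciferase reporter, plated 1500 cells/well, compound added after 2 h and incubated 24 h at 37 °C; luciferase luminescence then read after 10 min with detection reagent.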
NPC1 promoter act: qHTS Assay for NPC1 Promoter Activators; Huh7 NPC1 promoter luciferase reporter, 24 h; Potency, µM (series often up to 9.22 µM), without a hit: at the top dose activation, hits mostly activators; 320,000 compounds, 2.4% hits; AID 485313, 2010; note: % of control where 0% means no effect; nearly all actives have a fitted effect of over 60% in size
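Readout is luciferase luminescence, reflecting NPC1 promoter activation in stably transfected Huh7 cells after 24 h compound exposure at 37 °C in reduced-serum medium with 10% FBS.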
ELG1 genotoxic: qHTS screen for small molecules that induce genotoxicity in human embryonic kidney (HEK293T) cells expressing luciferase-tagged ELG1; HEK293T ELG1-luciferase reporter, luminescence, 16 h; 330,000 compounds, 1.3% hits; Potency, µM (doses to about 46 µM), for the others: top-dose activity change, positive = activation, usual class: activators; note: % of control where 0% means no effect; nearly all actives have a fitted effect of over 60% in size
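HEK293T cells expressing luciferase-tagged ELG1 were treated with compound or DMSO for 16 hr at 37°C. Luciferase activity was then read after 30 min with ONE-Glo at room temperature; rising signal flags genetic stress.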
* = called active by the depositor; ? = inconclusive; / = no result given; ! = a repeat was not active; [ ] = dose if it differs, or a comment. Calls come from the whole dose curve; as a rule, active = well fitted curve in the direction sought with a large enough effect; inconclusive = small, poorly fitted or top-dose-only effect, or another doubt; inactive = no such curve, though single readings can be large; an effect the other way counts as inactive or inconclusive. Potency is the fitted concentration of half-maximal effect.

SMILES	KinaseGlo FLuc	SMN2 splice up	FLuc modulator	Rab9 promoter act	NPC1 promoter act	ELG1 genotoxic
COc1cccc(C(=O)/C=C/Nc2ccc(S(=O)(=O)Nc3ncccn3)cc2)c1	0%	12%	?	-1%	1%	1%
Cc1ccc(C(=O)Nc2ccc3c(c2)OCO3)cc1S(=O)(=O)N1CCOCC1	/	/	?	29%	?	0%
CC1(C)CCC(=O)N2CC[C@H]3C[C@H](OC(=O)Nc4ccccc4)C[C@@H]1[C@H]32	/	/	19µM*	?	?	19%
COc1ccc(NC(=O)c2ccc(OC(F)F)cc2)cc1Cl	-12%	11µM*	2.7µM*	2.5µM*	2µM*	?
COc1ccc(/C=N/NC(=O)CCn2c3ccccc3c3ccccc32)cc1O	2%	-9%	11µM*	-32%	-25%	4%
CCOc1ccc(NC(=O)CSC2=Nc3ccccc3C3=NC(CC(=O)NCc4ccccc4OC)C(=O)N23)cc1 (stereo unspecified)	/	/	-3%	/	/	/
Cc1ccc(-c2nc(CCNC(=O)c3ccc(C)c(C)c3)cs2)cc1	/	/	24µM*	/	/	/
O=C(CSc1nnc(-c2ccc(F)cc2)o1)N1CCCc2ccccc21	/	-7%	?	/	/	/
COc1ccc(C2c3c(-c4ccccc4)n[nH]c3C(=O)N2c2ccc(C(=O)O)cc2)cc1 (stereo unspecified)	/	/	17µM*	-1%	-6%	8%
Cc1nc(C(C)NC(=O)c2cc(COc3ccc(F)c(F)c3)on2)cs1 (stereo unspecified)	/	/	-3%	-3%	-16%	1%
C=CCn1cccc(C(=O)Nc2ccc(OC)c(OC)c2)c1=O	-3%	-17%	?	3%	12%	9%
OCC(CO)(CBr)CBr	/	-9%	/	/	/	/
CCCC(=O)c1ccc(N2CCN(S(=O)(=O)c3ccccc3)CC2)c(F)c1	0%	-7%	1%	-3%	-11%	-11%
COc1ccccc1NC(=O)CSC1=Nc2ccccc2C2=NC(CCC(=O)NCc3cccs3)C(=O)N12 (stereo unspecified)	/	/	5%	/	/	/
COc1ccc(/C=C/C(=O)Nc2cc(C)on2)cc1	1%	10µM*	?	1.6µM*	2.8µM*	14%
Cn1cccc1/C=C1\Cc2ccccc2C1=O	11µM*	?	6.7µM*	?	-26%	?
Cc1c(-c2nc(-c3ccccc3)no2)nnn1-c1ccc(F)c(Cl)c1	/	/	-3%	/	/	/
S=C(Nc1ccccc1Cl)N1CCC(c2ccccc2)C1 (stereo unspecified)	-1%	13µM*	24µM*	2.8µM*	3.5µM*	?
O=C1C2C3C=CC(CC3)C2C(=O)N1c1ccc(Cl)cc1 (stereo unspecified)	/	/	-22%	2%	5%	0%
Oc1ccc(-c2csc(Nc3ncccn3)n2)c(O)c1	-2%	11µM*	3µM*	1.1µM*	3.2µM*	7.3µM*
O=C(NCc1ccc(F)cc1)c1cc2ccccc2o1	/	/	-12%	9%	5%	4%
CC(=O)N(C)c1ccc(N=NC2C(=O)N(C(N)=S)N=C2C)cc1 (stereo unspecified)	/	/	3µM*	-52%	0.5µM*	?
O=S(=O)(Nc1cccc(-c2ccc(N3CCOCC3)nn2)c1)c1ccc(F)cc1F	/	/	7.6µM*	/	/	/
CCCC(=O)Nc1nnc(/C=C/c2ccc(OC)cc2)s1	/	/	?	17%	22%	2%
CCC(C)n1c(=O)c2sccc2n2c(CCCC(=O)Nc3ccc(F)cc3)nnc12 (stereo unspecified)	/	/	-5%	/	/	/
SMILES	KinaseGlo FLuc	SMN2 splice up	FLuc modulator	Rab9 promoter act	NPC1 promoter act	ELG1 genotoxic
Cc1ccc(C(=O)NCC(c2cccnc2)N2CCc3ccccc32)cc1C (stereo unspecified)	/	/	-14%	/	/	/
COC(=O)Nc1nnc(-c2ccco2)s1	/	/	-15%	15%	4%	5%
CC(=O)Nc1nc(-c2cccs2)cs1	0%	-5%	?	29%	?	1%
c1cncc(-c2noc(-c3cccc4ccccc34)n2)c1	13%	8%	7.6µM*	?	16%	8.2µM*
CCc1ccc(OCc2nc(-c3ccccn3)no2)c(Br)c1	-17%	0.5µM*	0.54µM*	0.4µM*	0.32µM*	?
CC1CCN(Cc2nc(-c3ccccc3)no2)CC1	/	/	12µM*	2.8µM*	2.8µM*	5.2µM*
CCn1c(C)csc1=NC(=O)c1ccccc1	0%	-10%	19µM*	?	17%	7%
O=C(Nc1cccc(Cl)c1)c1ccc(OC(=S)N2CCOCC2)cc1	-6%	-3%	2.7µM*	?	?	?
Cc1cc(N/N=C/c2ccccc2O)nc(N2CCOCC2)n1	/	/	12µM*	0%	4%	0%
NC(=O)c1cccnc1Nc1ccccc1Cl	0%	-19%	?	1%	3%	14%
Cc1nn(C)c2c1c(C(F)(F)F)cc(=O)n2CC(=O)NCc1ccccc1Cl	/	/	5%	/	/	/
O=S(=O)(Nc1ccc(-c2ccc(N3CCCC3)nn2)cc1)c1ccc(Cl)cc1	/	/	-6%	/	/	/
CCOC(=O)c1ccc(NC(=O)Nc2ccc(F)cc2)cc1	-4%	4%	11µM*	18%	20%	10%
N#C[C@H]1CN[C@H](N)N[C@@H]1N	-1%[7.66 µM]	-20%[9.22 µM]	/	/	/	/
COc1ccccc1-c1cc(C(=O)NC(C)c2ccccc2)no1 (stereo unspecified)	/	/	-23%	8%	1%	-5%
O=C(N/N=C/c1c(Cl)[nH]c2ccccc12)c1ccc2c(c1)OCCO2	/	/	1.5µM*	?	?	?
Cc1ccc(C2=NN(C(=S)Nc3ccccc3)C(c3ccco3)C2)cc1 (stereo unspecified)	1%	13µM*	7.6µM*	3.2µM*	2.8µM*	?
Cc1ccc(C)c(N(C)C(=O)CCNC(=O)Cn2cnc3ccccc3c2=O)c1	/	-18%	1%	/	/	/
COc1ccc(C(=O)O/N=C(\N)c2ccccn2)cc1	/	/	0.095µM*	0.4µM*	0.11µM*	?
COc1ccc2nc(NC(=O)c3ccc(F)cc3)sc2c1	/	/	0.85µM*	1.4µM*	2.5µM*	?
COc1ccc(CCNC(=O)Cn2c(=O)c3cccn3c3ccccc32)cc1OC	/	/	-17%	/	/	/
Cc1nn(-c2ccccc2)c(C)c1/C=N/NC(=O)c1cc(-c2ccc(Br)s2)[nH]n1	6%	-12%	?	-15%	-20%	-31%
O=C(Cc1sc(Nc2ccccc2)nc1-c1ccccc1)NCc1ccccn1	5%	13µM*	19µM*	?	?	?
